Data: PubChem BioAssay AID1159580 (chemical genetic matrix, 2015)
The whole screen tested about 5,500 compounds, of which about 2,000 (36%) were called active. Inconclusive results (about 18%) are left out. No stated cut-off is given here; in the data, active means normalized growth mostly below about 0.91 (no sharp cut-off); inconclusive means no clear call, values can overlap the other calls; inactive means mostly above about 0.92. The list shows a part of the results.

Experiment: chemical genetic growth profiling, strain panel (AID 1159580);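 further: tested at 20 µM; growth read once vehicle control cultures reached saturation at 30 °C; 1 = growth at the plate median or of vehicle wells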
Conditions: growth OD
[1] = S. cerevisiae deletion strains, locus YAL013W, strain DEP1, stronger effect = lower value
[2] = S. cerevisiae deletion strains, locus YDR150W, strain NUM1, stronger effect = lower value
[3] = S. cerevisiae deletion strains, locus YGR078C, strain PAC10, stronger effect = lower value
[4] = S. cerevisiae deletion strains, locus YJR075W, strain HOC1, stronger effect = lower value
[5] = S. cerevisiae deletion strains, locus YMR307W, strain GAS1, stronger effect = lower value
[6] = S. cerevisiae deletion strains, locus YNL322C, strain KRE1, stronger effect = lower value
[7] = S. cerevisiae deletion strains, locus YBR229C, strain ROT2, stronger effect = lower value
[8] = S. cerevisiae deletion strains, locus YDL101C, strain DUN1, stronger effect = lower value
[9] = S. cerevisiae deletion strains, locus YEL061C, strain CIN8, stronger effect = lower value
[10] = S. cerevisiae deletion strains, locus YHR030C, strain SLT2, stronger effect = lower value
[11] = S. cerevisiae deletion strains, locus YJR043C, strain POL32, stronger effect = lower value
[12] = S. cerevisiae deletion strains, locus YLR039C, strain RIC1, stronger effect = lower value
[13] = S. cerevisiae deletion strains, locus YLR262C, strain YPT6, stronger effect = lower value
[14] = S. cerevisiae deletion strains, locus YNL153C, strain GIM3, stronger effect = lower value
[15] = S. cerevisiae deletion strains, locus YPL241C, strain CIN2, stronger effect = lower value

Measured: normalized growth

COc1cc(CNC(=O)CCCCCCC(C)C)ccc1O
inactive: [1] 0.944 | S. cerevisiae deletion strains, locus YAL040C, strain CLN3, stronger effect = lower value 0.986 | S. cerevisiae deletion strains, locus YCL061C, strain MRC1 (second series), stronger effect = lower value 0.993 | [2] 1 | S. cerevisiae deletion strains, locus YDR363W, strain ESC2, stronger effect = lower value 0.974 | S. cerevisiae deletion strains, locus YER002W, strain NOP16, stronger effect = lower value 1 | [3] 0.999 | [4] 0.988 | [5] 0.973 | S. cerevisiae deletion strains, locus YNL175C, strain NOP13, stronger effect = lower value 1.01 | S. cerevisiae deletion strains, locus YNL197C, strain WHI3, stronger effect = lower value 0.981 | S. cerevisiae deletion strains, locus YNL224C, strain SQS1, stronger effect = lower value 0.981 | [6] 0.983 | S. cerevisiae deletion strains, locus YOR083W, strain WHI5 (second series), stronger effect = lower value 0.981

CCC[C@H]1CC2=C(C[C@@H](CC)CC3=C1C(=O)OC3=O)C(=O)OC2=O
inactive: S. cerevisiae deletion strains, locus YBR021W, strain FUR4, stronger effect = lower value 1 | [7] 1.01 | S. cerevisiae deletion strains, locus YCL029C, strain bik1, stronger effect = lower value 1.02 | S. cerevisiae deletion strains, locus YDL035C, strain GPR1, stronger effect = lower value 1.03 | S. cerevisiae deletion strains, locus YDL074C, strain BRE1, stronger effect = lower value 1.02 | [8] 1.02 | S. cerevisiae deletion strains, locus YDL134C, strain PPH21, stronger effect = lower value 1.01 | S. cerevisiae deletion strains, locus YDL185W, strain tfp1, stronger effect = lower value 1.01 | S. cerevisiae deletion strains, locus YDL192W, strain arf1, stronger effect = lower value 1.02 | S. cerevisiae deletion strains, locus YDR101C, strain arx1, stronger effect = lower value 1.03 | [2] 1.01 | S. cerevisiae deletion strains, locus YDR162C, strain NBP2, stronger effect = lower value 1.01 | S. cerevisiae deletion strains, locus YDR318W, strain mcm21, stronger effect = lower value 0.998 | S. cerevisiae deletion strains, locus YDR388W, stronger effect = lower value 1.02 | S. cerevisiae deletion strains, locus YDR502C, strain sam2, stronger effect = lower value 1.01 | [9] 1.01 | S. cerevisiae deletion strains, locus YER110C, stronger effect = lower value 1.02 | S. cerevisiae deletion strains, locus YER155C, strain BEM2, stronger effect = lower value 1.01 | S. cerevisiae deletion strains, locus YER167W, strain BCK2, stronger effect = lower value 1.01 | S. cerevisiae deletion strains, locus YGL086W, strain mad1, stronger effect = lower value 1.05 | S. cerevisiae deletion strains, locus YGL248W, strain PDE1, stronger effect = lower value 1 | [3] 1.01 | S. cerevisiae deletion strains, locus YGR135W, strain pre9, stronger effect = lower value 1 | S. cerevisiae deletion strains, locus YGR252W, strain gcn5, stronger effect = lower value 0.969 | [10] 1.01 | S. cerevisiae deletion strains, locus YHR079C, strain IRE1 (second series), stronger effect = lower value 1.02 | S. cerevisiae deletion strains, locus YHR094C, strain hxt1, stronger effect = lower value 1.01 | S. cerevisiae deletion strains, locus YHR129C, strain ARP1, stronger effect = lower value 1.02 | S. cerevisiae deletion strains, locus YHR200W, strain rpn10, stronger effect = lower value 1 | S. cerevisiae deletion strains, locus YIL066C, strain RNR3, stronger effect = lower value 1.02 | S. cerevisiae deletion strains, locus YIL073C, strain SPO22, stronger effect = lower value 1.07 | S. cerevisiae deletion strains, locus YIR030C, strain dcg1, stronger effect = lower value 1.01 | S. cerevisiae deletion strains, locus YJL095W, strain BCK1, stronger effect = lower value 1.01 | S. cerevisiae deletion strains, locus YJL134W, strain LCB3, stronger effect = lower value 1.01 | S. cerevisiae deletion strains, locus YJL168C, strain set2, stronger effect = lower value 1.01 | S. cerevisiae deletion strains, locus YJL187C, strain SWE1 (second series), stronger effect = lower value 1.02 | [11] 1.01 | [4] 1.01 | S. cerevisiae deletion strains, locus YKL068W, stronger effect = lower value 0.979 | S. cerevisiae deletion strains, locus YKL085W, strain MDH1 (second series), stronger effect = lower value 0.932 | S. cerevisiae deletion strains, locus YKL085W, strain MDH1, stronger effect = lower value 0.932 | S. cerevisiae deletion strains, locus YKL190W, strain CNB1, stronger effect = lower value 1.01 | S. cerevisiae deletion strains, locus YKR001C, strain vps1, stronger effect = lower value 1.02 | [12] 1.04 | S. cerevisiae deletion strains, locus YLR058C, strain SHM2, stronger effect = lower value 1.01 | S. cerevisiae deletion strains, locus YLR102C, strain apc9, stronger effect = lower value 1.02 | [13] 1.02 | S. cerevisiae deletion strains, locus YLR268W, strain sec22, stronger effect = lower value 1.04 | S. cerevisiae deletion strains, locus YLR330W, strain CHS5, stronger effect = lower value 1.01 | S. cerevisiae deletion strains, locus YLR342W, strain FKS1 (second series), stronger effect = lower value 1.03 | S. cerevisiae deletion strains, locus YLR371W, strain rom2, stronger effect = lower value 1.03 | S. cerevisiae deletion strains, locus YLR418C, strain cdc73, stronger effect = lower value 0.991 | S. cerevisiae deletion strains, locus YML016C, strain PPZ1, stronger effect = lower value 1 | S. cerevisiae deletion strains, locus YML032C, strain rad52, stronger effect = lower value 0.999 | S. cerevisiae deletion strains, locus YML124C, strain tub3, stronger effect = lower value 1.01 | S. cerevisiae deletion strains, locus YMR078C, strain ctf18, stronger effect = lower value 1.01 | S. cerevisiae deletion strains, locus YMR223W, strain ubp8, stronger effect = lower value 0.987 | [5] 0.947 | S. cerevisiae deletion strains, locus YNL067W, strain RPL9B, stronger effect = lower value 1.01 | [14] 1.02 | S. cerevisiae deletion strains, locus YNL233W, strain BNI4, stronger effect = lower value 0.999 | S. cerevisiae deletion strains, locus YNL307C, strain MCK1, stronger effect = lower value 1.02 | [6] 1.01 | S. cerevisiae deletion strains, locus YNR052C, strain pop2, stronger effect = lower value 0.998 | S. cerevisiae deletion strains, locus YOL006C, strain TOP1, stronger effect = lower value 1.08 | S. cerevisiae deletion strains, locus YOL012C, strain htz1 0.773 | S. cerevisiae deletion strains, locus YOL147C, strain pex11, stronger effect = lower value 1.01 | S. cerevisiae deletion strains, locus YOR061W, strain CKA2, stronger effect = lower value 1.01 | S. cerevisiae deletion strains, locus YOR069W, strain VPS5, stronger effect = lower value 1.02 | S. cerevisiae deletion strains, locus YOR136W, strain idh2, stronger effect = lower value 1.04 | S. cerevisiae deletion strains, locus YOR144C, strain elg1, stronger effect = lower value 1.01 | S. cerevisiae deletion strains, locus YOR184W, strain ser1, stronger effect = lower value 1.02 | S. cerevisiae deletion strains, locus YOR316C, strain cot1, stronger effect = lower value 1.02 | [15] 1.01 | S. cerevisiae deletion strains, locus YPR119W, strain clb2, stronger effect = lower value 1.02 | S. cerevisiae deletion strains, locus YPR163C, strain tif3, stronger effect = lower value 1.01 | S. cerevisiae deletion strains, locus YPR167C, strain met16, stronger effect = lower value 0.998 | S. cerevisiae deletion strains, strain wtn01, stronger effect = lower value 1.06
active: S. cerevisiae deletion strains, locus YGL078C, strain dbp3, stronger effect = lower value 0.65 | S. cerevisiae deletion strains, locus YIL125W, strain kgd1, stronger effect = lower value 0.875 | S. cerevisiae deletion strains, locus YKL009W, strain mrt4, stronger effect = lower value 0.663 | S. cerevisiae deletion strains, locus YNL250W, strain rad50, stronger effect = lower value 0.814 | S. cerevisiae deletion strains, locus YNL271C, strain bni1, stronger effect = lower value 0.845 | S. cerevisiae deletion strains, locus YNL298W, strain CLA4, stronger effect = lower value 0.818 | S. cerevisiae deletion strains, locus YPR141C, strain kar3, stronger effect = lower value 0.896

CSC1=NCN(Cc2ccccc2)CN1
inactive: [1] 0.991 | [7] 0.996 | [8] 1 | [2] 1.01 | [9] 0.981 | [3] 1 | [10] 1.02 | S. cerevisiae deletion strains, locus YHR087W, strain rtc3, stronger effect = lower value 1 | [11] 1 | [4] 0.99 | [12] 0.969 | S. cerevisiae deletion strains, locus YLR058C, strain SHM2 (second series), stronger effect = lower value 1.01 | S. cerevisiae deletion strains, locus YLR085C, strain ARP6, stronger effect = lower value 0.954 | [13] 0.972 | S. cerevisiae deletion strains, locus YML094W, strain GIM5, stronger effect = lower value 0.981 | S. cerevisiae deletion strains, locus YMR219W, strain ESC1, stronger effect = lower value 0.986 | S. cerevisiae deletion strains, locus YMR263W, strain SAP30, stronger effect = lower value 1 | [14] 1.02 | S. cerevisiae deletion strains, locus YNL298W, strain CLA4 (second series), stronger effect = lower value 1 | [6] 0.972 | S. cerevisiae deletion strains, locus YNR030W, strain Alg12, stronger effect = lower value 0.977 | S. cerevisiae deletion strains, locus YPL055C, strain LGE1, stronger effect = lower value 1.06 | [15] 0.987 | S. cerevisiae deletion strains, locus YPR135W, strain CTF4, stronger effect = lower value 1.1 | S. cerevisiae strains, strain wild type, stronger effect = lower value 0.98
